Values joined by “and” are separate entries in the source; they are usually repeats but may differ in a detail not shown here. Equal values may be shown once. In all, about 5,500 compounds went through this assay and about 2,000 (36%) were called active. About 18% were inconclusive and are not listed. No stated cut-off is given here; in the data, active means normalized growth mostly below about 0.91 (no sharp cut-off); inconclusive means no clear call, values can overlap the other calls; inactive means mostly above about 0.92. The list shows a part of the results.
Experiment: chemical genetic growth profiling, strain panel (AID 1159580);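 further: tested at 20 µM; growth read once vehicle control cultures reached saturation at 30 °C; 1 = growth at the plate median or of vehicle wells; lower values mean less growth of the strain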
Details: S. cerevisiae deletion strains, growth OD
[1] = locus YAL013W, strain DEP1, hits give low values
[2] = locus YMR307W, strain GAS1, hits give low values
[3] = locus YNL322C, strain KRE1, hits give low values

Measured: normalized growth

NC(N)=N[C@@H](CCC(=O)O)C(=O)O
inactive: [1] 1.03 | locus YAL040C, strain CLN3, hits give low values 1.09 | locus YCL061C, strain MRC1 (second series), hits give low values 1.01 | locus YDR363W, strain ESC2, hits give low values 1.02 | locus YER002W, strain NOP16, hits give low values 1 | [2] 1.01 | locus YNL128W, strain TEP1, hits give low values 1 | locus YNL153C, strain GIM3, hits give low values 1.02 | locus YNL175C, strain NOP13, hits give low values 1.01 | locus YNL197C, strain WHI3, hits give low values 1.02 | locus YNL224C, strain SQS1, hits give low values 1 | [3] 1.02 | locus YOR083W, strain WHI5 (second series), hits give low values 1.04

C[N+]1(C)C2CC[C@H]1CC(OC(=O)C(O)c1ccccc1)C2 (stereo partly drawn)
inactive: [1] 0.996 | locus YAL021C, strain ccr4, hits give low values 1.02 | locus YAL026C, strain drs2, hits give low values 1 | locus YAL030W, strain snc1, hits give low values 0.999 | locus YBL061C, strain skt5, hits give low values 1 | locus YBR009C, strain hhf1, hits give low values 0.996 | locus YBR021W, strain FUR4, hits give low values 0.985 | locus YBR023C, strain chs3, hits give low values 0.992 | locus YBR171W, strain sec66, hits give low values 1 | locus YBR229C, strain ROT2, hits give low values 0.996 | locus YBR231C, strain swc5, hits give low values 1 | locus YBR279W, strain paf1, hits give low values 1.01 | locus YCL011C, strain gbp2, hits give low values 0.984 | locus YCL016C, strain dcc1, hits give low values 0.971 | locus YCL029C, strain bik1, hits give low values 0.995 | locus YCL061C, strain MRC1, hits give low values 0.998 | locus YCL069W, strain vba3, hits give low values 0.996 | locus YCR088W, strain abp1, hits give low values 0.993 | locus YDL005C, strain med2, hits give low values 0.991 | locus YDL035C, strain GPR1, hits give low values 0.993 | locus YDL040C, strain nat1, hits give low values 0.997 | locus YDL074C, strain BRE1, hits give low values 1.01 | locus YDL101C, strain DUN1, hits give low values 0.996 | locus YDL134C, strain PPH21, hits give low values 1.01 | locus YDL185W, strain tfp1, hits give low values 1.01 | locus YDL192W, strain arf1, hits give low values 1.02 | locus YDR001C, strain nth1, hits give low values 0.993 | locus YDR069C, strain doa4, hits give low values 1.02 | locus YDR101C, strain arx1, hits give low values 0.976 | locus YDR137W, strain rgp1, hits give low values 0.992 | locus YDR159W, strain sac3, hits give low values 1.03 | locus YDR162C, strain NBP2, hits give low values 0.997 | locus YDR195W, strain ref2 1.01 | locus YDR297W, strain sur2, hits give low values 1 | locus YDR318W, strain mcm21, hits give low values 1.02 | locus YDR334W, strain swr1, hits give low values 1 | locus YDR335W, strain msn5, hits give low values 1 | locus YDR388W, hits give low values 1.01 | locus YDR392W, strain spt3, hits give low values 0.94 | locus YDR502C, strain sam2, hits give low values 1.02 | locus YEL003W, strain gim4, hits give low values 1.01 | locus YEL037C, strain rad23, hits give low values 1 | locus YEL061C, strain CIN8 (second series), hits give low values 1 | locus YEL061C, strain CIN8, hits give low values 0.995 | locus YER015W, strain faa2, hits give low values 1 | locus YER016W, strain bim1, hits give low values 1.01 | locus YER110C, hits give low values 1.02 | locus YER111C, strain swi4, hits give low values 0.997 | locus YER155C, strain BEM2 (second series), hits give low values 1 | locus YER155C, strain BEM2, hits give low values 0.988 | locus YER167W, strain BCK2, hits give low values 0.977 | locus YFR010W, strain ubp6, hits give low values 1 | locus YGL078C, strain dbp3, hits give low values 1.03 | locus YGL086W, strain mad1, hits give low values 1 | locus YGL167C, strain pmr1, hits give low values 1.01 | locus YGL173C, strain kem1, hits give low values 1.01 | locus YGL227W, strain vid30, hits give low values 0.988 | locus YGL240W, strain doc1, hits give low values 1.01 | locus YGL248W, strain PDE1, hits give low values 0.999 | locus YGL253W, strain hxk2, hits give low values 1 | locus YGR135W, strain pre9, hits give low values 1.04 | locus YGR229C, strain SMI1, hits give low values 0.976 | locus YGR252W, strain gcn5, hits give low values 1.03 | locus YHR013C, strain ard1, hits give low values 0.999 | locus YHR027C, strain rpn1, hits give low values 1.01 | locus YHR030C, strain SLT2, hits give low values 0.978 and 0.976 | locus YHR079C, strain IRE1 (second series), hits give low values 1.01 | locus YHR079C, strain IRE1, hits give low values 0.967 | locus YHR094C, strain hxt1, hits give low values 1.01 | locus YHR129C, strain ARP1, hits give low values 1.01 | locus YHR142W, strain chs7, hits give low values 0.973 | locus YHR200W, strain rpn10, hits give low values 1.02 | locus YIL066C, strain RNR3, hits give low values 0.999 | locus YIL073C, strain SPO22, hits give low values 1.05 | locus YIL125W, strain kgd1, hits give low values 0.995 | locus YIR030C, strain dcg1, hits give low values 1.01 | locus YJL092W, strain hpr5, hits give low values 0.995 | locus YJL095W, strain BCK1 (second series), hits give low values 0.999 | locus YJL095W, strain BCK1, hits give low values 1.01 and 0.993 | locus YJL115W, strain asf1, hits give low values 0.987 | locus YJL129C, strain trk1, hits give low values 1.01 | locus YJL134W, strain LCB3, hits give low values 0.989 | locus YJL154C, strain vps35, hits give low values 0.993 | locus YJL164C, strain tpk1, hits give low values 1 | locus YJL166W, strain qcr8, hits give low values 0.999 | locus YJL168C, strain set2, hits give low values 1.01 | locus YJL187C, strain SWE1 (second series), hits give low values 1 | locus YJL187C, strain SWE1, hits give low values 1 | locus YJR043C, strain POL32, hits give low values 1 | locus YJR066W, strain TOR1, hits give low values 0.928 | locus YKL009W, strain mrt4, hits give low values 1.01 | locus YKL068W, hits give low values 1 | locus YKL085W, strain MDH1 (second series), hits give low values 1 | locus YKL085W, strain MDH1, hits give low values 1 | locus YKL160W, strain elf1, hits give low values 1 | locus YKL190W, strain CNB1, hits give low values 0.985 | locus YKR001C, strain vps1, hits give low values 0.996 | locus YKR026C, strain gcn3, hits give low values 0.999 | locus YKR091W, strain srl3, hits give low values 0.997 | locus YLL001W, strain dnm1, hits give low values 0.98 | locus YLL026W, hits give low values 0.999 | locus YLL041C, strain sdh2, hits give low values 1 | locus YLR027C, strain aat2, hits give low values 1 | locus YLR039C, strain RIC1, hits give low values 0.967 | locus YLR058C, strain SHM2, hits give low values 1.01 | locus YLR102C, strain apc9, hits give low values 1.02 | locus YLR113W, strain HOG1, hits give low values 1 | locus YLR221C, strain rsa3, hits give low values 0.955 | locus YLR258W, strain gsy2, hits give low values 0.983 | locus YLR262C, strain YPT6 (second series), hits give low values 1 | locus YLR262C, strain YPT6, hits give low values 0.977 | locus YLR268W, strain sec22, hits give low values 1.03 | locus YLR320W, strain mms22, hits give low values 0.978 | locus YLR330W, strain CHS5, hits give low values 1 | locus YLR342W, strain FKS1 (second series), hits give low values 1 | locus YLR342W, strain FKS1, hits give low values 1 | locus YLR357W, strain rsc2, hits give low values 1.01 | locus YLR370C, strain arc18, hits give low values 0.993 | locus YLR371W, strain rom2, hits give low values 1 | locus YLR384C, strain iki3, hits give low values 0.994 | locus YLR418C, strain cdc73, hits give low values 1.05 | locus YML016C, strain PPZ1, hits give low values 1.01 | locus YML032C, strain rad52, hits give low values 0.999 | locus YML120C, strain ndi1, hits give low values 0.964 | locus YML124C, strain tub3, hits give low values 1.01 | locus YMR058W, strain fet3, hits give low values 1.01 | locus YMR078C, strain ctf18, hits give low values 1.03 | locus YMR125W, strain sto1, hits give low values 0.996 | locus YMR129W, hits give low values 0.999 | locus YMR205C, strain PFK2, hits give low values 0.992 | locus YMR223W, strain ubp8, hits give low values 1.02 | locus YMR231W, strain pep5, hits give low values 1 | [2] 0.983 | locus YNL067W, strain RPL9B, hits give low values 0.995 | locus YNL071W, strain lat1, hits give low values 1 | locus YNL183C, strain NPR1, hits give low values 0.956 | locus YNL209W, strain ssb2, hits give low values 1 | locus YNL233W, strain BNI4, hits give low values 1 | locus YNL248C, strain rpa49, hits give low values 1 | locus YNL250W, strain rad50, hits give low values 1.02 | locus YNL271C, strain bni1, hits give low values 1.02 | locus YNL298W, strain CLA4, hits give low values 1.03 | locus YNL307C, strain MCK1, hits give low values 1.02 | locus YNL322C, strain KRE1 (second series), hits give low values 0.991 | [3] 0.998 | locus YNR049C, strain mso1, hits give low values 1.01 | locus YNR052C, strain pop2, hits give low values 1.02 | locus YOL012C, strain htz1 1.26 | locus YOL147C, strain pex11, hits give low values 1.02 | locus YOR001W, strain rrp6, hits give low values 1.03 | locus YOR061W, strain CKA2, hits give low values 1.01 | locus YOR069W, strain VPS5, hits give low values 0.987 | locus YOR070C, strain gyp1, hits give low values 0.999 | locus YOR080W, strain dia2, hits give low values 0.994 | locus YOR083W, strain WHI5, hits give low values 1 | locus YOR106W, strain vam3, hits give low values 1 | locus YOR136W, strain idh2, hits give low values 1.02 | locus YOR144C, strain elg1, hits give low values 1.01 | locus YOR184W, strain ser1, hits give low values 1.03 | locus YOR231W, strain MKK1, hits give low values 0.983 | locus YOR265W, strain rbl2, hits give low values 0.996 | locus YOR270C, strain vph1, hits give low values 1.01 | locus YOR290C, strain snf2, hits give low values 0.966 | locus YOR316C, strain cot1, hits give low values 1.02 | locus YPL051W, strain arl3, hits give low values 1.01 | locus YPL055C, strain LGE1, hits give low values 0.985 | locus YPL078C, strain atp4, hits give low values 1 | locus YPL106C, strain sse1, hits give low values 0.99 | locus YPL240C, strain hsp82, hits give low values 0.997 | locus YPL256C, strain CLN2, hits give low values 0.982 | locus YPR119W, strain clb2, hits give low values 1.01 | locus YPR141C, strain kar3, hits give low values 1.02 | locus YPR163C, strain tif3, hits give low values 1.02 | locus YPR167C, strain met16, hits give low values 1.02 | strain wtn01, hits give low values 1.03
